Here are results for 38 molecules from PubChem BioAssay (EPA / NIEHS).

Values joined by “and” are separate entries in the source; they are usually repeats but may differ in a detail not shown here. Equal entries are not always repeated. Some compounds were tested as several samples or in several runs, with calls that do not always agree. Active and inactive are the calls of the source. The calls were made as follows: active = hit-call score of the fitted dose curve at least 0.9, where 1 is the maximum; inactive = score below 0.9.

Read-out in the experiment: Matrix Metallopeptidase 1 (MMP1), MMP1 (gene 4312)
Kind of experiment: BSK_hDFCGF_MMP1: BioMAP Diversity Plus: hDFCGF Assay for Matrix Metallopeptidase 1 (MMP1) Biomarker Activity (AID 2283064). As to conditions: primary human foreskin fibroblasts; actives raise or lower the signal. The procedure: BSK_hDFCGF is a cell-based, multiplexed-readout assay that uses foreskin fibroblast, a human skin primary cell, with measurements taken at 24 hours after chemical dosing in a 96-well plate.BSK_hDFCGF_MMP1 is an assay component measured in the BSK_hDFCGF assay. It measures MMP-1 antibody related to regulation of gene expression using ELISA technology.Data from the assay component BSK_hDFCGF_MMP1 was analyzed into 1 assay endpoint. This assay endpoint, BSK_hDFCGF_MMP1, was analyzed with bidirectional fitting relative to DMSO as the negative control and baseline of activity. Using a type of binding reporter, gain or loss-of-signal activity can be used to understand changes in the signaling as they relate to the gene MMP1. Furthermore, this assay endpoint can be referred to as a primary readout, because this assay has produced multiple assay endpoints where this one serves a signaling function. To generalize the intended target to other relatable targets, this assay endpoint is annotated to the protease intended target family, where the subfamily is matrix metalloproteinase.
The levels of cell surface (or secreted, indicated by the prefix "s") biomarker endpoints were measured by ELISA. Overt cytotoxicity to cells in confluent adherent cultures (all systems other than the BT system) was assessed by measuring total protein levels using sulforhodamine B (SRB) staining in parallel cultures at the time of biomarker measurements, indicated as SRB endpoints. For proliferation assays for adherent cell types, individual cell types are cultured at sub-confluence and relative cell numbers quantified by SRB staining at time points optimized for each system (48 h: 3C and CASM3C systems; 72 h: BT and HDF3CGF systems; 96 h: SAg system). SRB was performed by staining cells with 0.1% SRB after fixation with 10% TCA and reading wells at 560 nm.Viability and proliferation of PBMC (T cells) was quantified by Alamar Blue reduction for the SAg and BT systems. For PBMC viability (referred to as PBMC Cytotoxicity within the assay endpoint names), cells were plated (75,000/well in a 96-well plate) and then chemical samples added for 1 h before addition of activators, SEB and TSST-1 (20 ng/mL final concentration each). Cells were incubated for 90 h. Then, Alamar Blue (20 uL/well) (Invitrogen, Cat DAL1100) was added for 6 h, and the plates were read with a fluorescence microplate reader at 546/580 nm (excitation/emission). For PBMC proliferation, cells were plated and activated as above but incubated for only 16 h prior to addition of Alamar Blue. Plates were read after 6 h.
For the molecule `CC[C@H](C)[C@@H](C(=O)O)n1sc2ccccc2c1=O`, the result was inactive.
As to `OCCC(F)(F)C(F)(F)C(F)(F)C(F)(F)C(F)(F)C(F)(F)F`, the AC50 (commonly the midpoint of the concentration-response curve, whichever way the signal moves) was 55.1 µM (active) and the result was inactive.
With `OCCC(F)(F)C(F)(F)C(F)(F)C(F)(F)C(F)(F)C(F)(F)C(F)(F)C(F)(F)F`, the half-maximal activity concentration (AC50) was 17.9 µM (active) and 17 µM (active); the outcome was inactive.
Regarding `O=C(O)Cc1cc(I)c(Oc2cc(I)c(O)c(I)c2)c(I)c1`, the AC50 is 8.58 µM (active).
As for `CN1CCC[C@H]1c1cccnc1`, the result was inactive.
Same read-out and setting: with `COCC(C)OCC(C)O` (stereo unspecified) the entry was “inactive”; with `COC(=O)CCCCC(=O)OC`, “inactive”.
For the molecule `NCC(F)(F)C(F)(F)C(F)(F)C(F)(F)C(F)(F)C(F)(F)C(F)(F)F`, the outcome was inactive.
For the molecule `CC(C)(C)c1cccc(C(C)(C)C)c1O`, the AC50 is 35.9 µM (active).
Still for that read-out and setting: the same measure for `CCN(CC)CCNc1ccc(CNC=O)c2sc3ccc(OC)cc3c(=O)c12`: 10.7 µM (active).
In the case of `N#C[C@@H]1CC(F)(F)CN1C(=O)CNC1CC2CCC(C1)N2c1ncccn1` (stereo partly specified), the result was inactive.
On the same count and under the same terms, with `C=C(C)C(=O)OCCC(F)(F)C(F)(F)C(F)(F)C(F)(F)C(F)(F)C(F)(F)F` the entry was “inactive”; with `O=c1c(-c2ccc(O)cc2)coc2cc(O)ccc12`, “inactive”; with `OC1CCC(C2CCCCC2)CC1` (stereo unspecified), “inactive”.
In the case of `COc1ccc([N+](=O)[O-])cc1N`, the result was inactive.
On the same count and under the same terms, with `Oc1cccc(O)c1` the entry was “inactive”; with `c1ccc2cc3c(ccc4ccccc43)cc2c1`, “inactive”.
With `CCC(=C(c1ccc(O)cc1)c1ccc(OCCN(C)C)cc1)c1ccccc1`, the AC50 is 10.7 µM (active).
On to `COCC(C)O` (stereo unspecified), for which the outcome was inactive.
On to `Cc1cc(C)c(O)c(C)c1`, for which the outcome was inactive.
On to `CCc1ccc(CCOc2ccc(CC3SC(=O)NC3=O)cc2)nc1` (stereo unspecified), for which the result was inactive.
Take `Oc1cc2ccccc2c2ccccc12`: the AC50 was 2.93 µM (active).
In the case of `CC(C)CCCCCCOC(=O)CCCCC(=O)OCCCCCCC(C)C`, the result was inactive.
On the same count and under the same terms, the same measure for `CN(C)C=O`: “inactive”.
With `CC(C)(C)c1ccc(O)c(C(C)(C)C)c1`, the AC50 is 11.3 µM (active).
Turning to `OC1CCCCC1`, the outcome was inactive.
On to `CCCCCCCCCCCCCC[N+](C)(C)C`, for which the AC50 was 9.7 µM (active).
As to `CCCOC(=O)c1ccc(O)cc1`, the outcome was inactive.
On to `CC(C)(C)c1cc(C(C)(C)C)c(O)c(C(C)(C)C)c1`, for which the AC50 was 33.1 µM (active).
For the molecule `CCc1nn(C2CCCCC2)c2cc(C3(C#N)CCC(C(=O)O)CC3)ccc12` (stereo unspecified), the AC50 was 8.18 µM (active).
Take `Cc1oc(-c2ccccc2)nc1CCOc1ccc(C[C@H](Nc2ccccc2C(=O)c2ccccc2)C(=O)O)cc1`: the AC50 is 2.05 µM (active).
Turning to `CCC(C)(C)C1CCC(O)CC1` (stereo unspecified), the result was inactive.
With `ClC1=C(Cl)C(Cl)(Cl)C(Cl)=C1Cl`, the AC50 is 13.9 µM (active).
In the case of `c1ccc2c(c1)Cc1ccccc1-2`, the result was inactive.
As for `FC(F)(I)C(F)(F)C(F)(F)C(F)(F)C(F)(F)C(F)(F)I`, the AC50 is 5.8 µM (active) [middle of 5 runs].
For the molecule `CC(O)CO` (stereo unspecified), the result was inactive.
Still for that read-out and setting: with `CCCCCCCCOC(=O)CCCCCCCCC(=O)OCCCCCCCC` the entry was “inactive”.
Take `C[C@@H]1C[C@H]2[C@@H]3CCC4=CC(=O)C=C[C@]4(C)[C@@]3(F)[C@@H](O)C[C@]2(C)[C@@]1(O)C(=O)COP(=O)(O)O`: the result was inactive; the AC50 is 1.42 µM (active) and 386 nM (active).
